Measurements taken from the supplement of paper PMC7156485.
± gives the standard deviation of the averaged measurements.

How the values were obtained:
Details in all cases: concentration: 10 µM; 24 h
HCC1569 [1] = test: cell number relative to DMSO (% of DMSO); higher = more cells (less growth inhibition / toxicity)
How it was run: (§1)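 Using 384-well plates with 800 cells per well in RPMI plus 10% FBS, HCC1569 and TDF cells were exposed to compounds at 10 µM, in triplicate, for 24 h at 37 °C. Imaging of six fields per well at ×10 followed H1.0 and DAPI staining. The reported quantity, H1.0 nuclear intensity or cell number, is a median of replicates given as percent of the plate control, and HCC1569 values were smoothed for positional effects.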

TDF [2] = test: as above
How it was run: as §1

TDF [3] = test: H1.0 immunofluorescence intensity relative to DMSO (% of DMSO); higher = stronger H1.0 induction, active = 120 or more
How it was run: as §1

HCC1569 [4] = test: H1.0 immunofluorescence intensity relative to DMSO (% of DMSO); higher = stronger H1.0 induction, active = 140 or more
How it was run: as §1
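For H1.0 immunofluorescence intensity relative to DMSO in this document: TDF is a line of transformed human dermal fibroblasts of mesenchymal origin.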
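For cell number relative to DMSO in this document: TDF denotes transformed human dermal fibroblasts of mesenchymal origin.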

Compound | cell number (HCC1569 [1]) | cell number (TDF [2]) | H1.0 immunofluorescence intensity (TDF [3]) | H1.0 immunofluorescence intensity (HCC1569 [4])
O=c1c(-c2ccc(O)cc2)coc2cc(OC3OC(CO)C(O)C(O)C3O)ccc12 (stereo not given) [Daidzin] | 95.7 | 108 | 94.8 (inactive) | 89.9 (inactive)
CCC1(c2ccccc2)C(=O)NCNC1=O [Primidone] | 102 | 97.2 | 98 (inactive) | 102 (inactive)
CCCCC#Cc1nc(N)c2ncn(C3OC(C(=O)NCC)C(O)C3O)c2n1 (stereo not given) | 93.3 | 99.3 | 95.2 (inactive) | 110 (inactive)
Br.CN(C)CCCC1(c2ccc(F)cc2)OCc2cc(C#N)ccc21 (stereo not given) [Citalopram hydrobromide] | 101 | 103 | 96 (inactive) | 92.5 (inactive)
CC1COc2c(N3CCN(C)CC3)c(F)cc3c(=O)c(C(=O)O)cn1c23 (stereo not given) [Ofloxacin] | 101.5 ± 0.68 | 101 ± 5.3 | 95 (inactive) | 96.5 (inactive)
CCN1CCCC1CNC(=O)c1c(OC)ccc(I)c1O (stereo not given) | 106 | 91 | 96.7 (inactive) | 88.1 (inactive)
Cl.O=S(=O)(c1cccc2c(I)cccc12)N1CCCNCC1 | 105 | 116 | 99.4 (inactive) | 89.8 (inactive)
CCOC(=O)C(CCc1ccccc1)NC(C)C(=O)N1CCCC1C(=O)O (stereo not given) [Enalapril] | 104 | 106 | 98.8 (inactive) | 118 (inactive)
CCCCCC=CCC=CCC=CCC=CCCCC(=O)OC(CO)COC(=O)CCCCCCCCCCCCCCCCC (stereo not given) [1-Stearoyl-2-arachidonoyl-glycerol] | 100 | 104 | 98.4 (inactive) | 98 (inactive)
NS(=O)(=O)c1cccc2c1c([N+](=O)[O-])cc1nc([O-])c([O-])nc12.[Na+].[Na+] [NBQX disodium] | 104 | 103 | 93.8 (inactive) | 91.8 (inactive)
CCOC(=O)C1=C(C)NC(=S)NC1c1cccc(O)c1 (stereo not given) [Monastrol] | 99.8 | 112 | 100 (inactive) | 97.1 (inactive)
CCCCCCC=CCCCCCCCCC(=O)O [10(Z)-Heptadecenoic acid] | 99.6 | 95.4 | 101 (inactive) | 102 (inactive)
CN(C)CCCSc1ccccc1NC(=O)C=Cc1ccccc1 [Cinanserin] | 103 | 102 | 102 (inactive) | 107 (inactive)
Cc1c(OCC(F)(F)F)ccnc1CS(=O)c1nc2ccccc2[nH]1 (stereo not given) [Lansoprazole] | 96.3 | 108 | 90.1 (inactive) | 104 (inactive)
CN1CCN(CCCN2c3ccccc3Sc3ccc(C(F)(F)F)cc32)CC1.Cl.Cl [Trifluoperazine dihydrochloride] | 87.3 | 108 | 107 (inactive) | 141 (active)
COc1c2occc2cc2ccc(=O)oc12 [Xanthotoxin] | 101 | 104 | 106 (inactive) | 103 (inactive)
O=[N+]([O-])c1ccc(Nc2nc(N3CCOCC3)nc(N3CCOCC3)n2)cc1 | 96.5 | 99 | 95.8 (inactive) | 102 (inactive)
CCCCCC=CCC=CCCCCCCCCCCCC(=O)O [13(Z),16(Z)-Docosadienoic acid] | 100 | 109 | 104 (inactive) | 89.9 (inactive)
COc1cc(CNC(=O)CCCCCCC(C)C)ccc1O [Dihydrocapsaicin] | 96.7 | 101 | 91.1 (inactive) | 97 (inactive)
CNC(=O)c1cc2c(cn1)[nH]c1ccccc12 [N-Methyl-beta-carboline-3-carboxamide] | 107 | 111 | 87.9 (inactive) | 85.2 (inactive)
O=C(NCCO[N+](=O)[O-])c1cccnc1 [Nicorandil] | 102 | 96.3 | 91.5 (inactive) | 107 (inactive)
CN(C)CCOc1cc(-c2cn[nH]c2)ccc1NC(=O)C1COc2ccccc2O1 (stereo not given) | 103 | 95.7 | 87.3 (inactive) | 112 (inactive)
O=C1c2ccccc2-[n+]2ccc3c([nH]c4ccccc43)c21.[Cl-] [Fascaplysin, Synthetic] | 49.8 | 6.76 | 182 (active) | 60.9 (inactive)
CN(C)CCOc1ccc(C(=C(CCCl)c2ccccc2)c2ccccc2)cc1 [Toremifene] | 97.2 | 104 | 102 (inactive) | 122 (inactive)
COc1cc2ncnc(Nc3cccc(Cl)c3)c2cc1OC | 83.8 | 88 | 99.4 (inactive) | 111 (inactive)
